Experiment [1] can be described thus: small molecules captured by biotinylated probe aFSTL3 – biochemical, small-molecule microarray, fluorescence 635/667, stem cell growth factor project, primary screen (AID 1064).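 Also: measures binding of the biotinylated anti-FSTL3 antibody to printed compounds.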 The conditions noted are these: higher = more signal.
Experiment [2] is described as follows: binders from COS7 lysate, DM2A8 probe, primary screen, torsin A project, cell lysate, small-molecule microarray, fluorescence 635/667 (AID 1065). The conditions noted are these: higher = more signal, COS7 lysate expressing mutant human TOR1A.
A short description of experiment [3]: small molecules captured by biotinylated probe aFGF2 – biochemical, small-molecule microarray, fluorescence 635/667, stem cell growth factor project, primary screen (AID 1067).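 Also: measures binding of biotinylated aFGF2 protein to printed compounds on slides; z-score merges feature fluorescence and signal-to-noise across triplicate slides.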 The settings on record: higher = more signal.
Experiment [4] is described as follows: small molecules captured by biotinylated probe aFGF10 – biochemical, small-molecule microarray, fluorescence 635/667, stem cell growth factor project, primary screen (AID 1071).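 Also: score merges 667 nm spot intensity and signal to noise from triplicate slides.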 The settings on record: higher = more signal.
Experiment [5] has as its target Neurogenic locus notch homolog protein 2 (Homo sapiens) (UniProt Q04721). Nature of the experiment: small molecules binding Notch2 protein – biochemical, small-molecule microarray, 635 nm fluorescence, stem cell growth factors, primary screen (AID 1073). The conditions noted are these: higher = more signal.
Experiment [6] has as its target Pro-neuregulin-1, membrane-bound isoform (Homo sapiens) (UniProt Q02297). Nature of the experiment: small molecules binding neuregulin-1 protein – biochemical, small-molecule microarray, fluorescence 635/667, psychiatric disease protein project, primary screen (AID 1075).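 Also: score combines 667 nm spot fluorescence with signal to noise.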 The settings on record: NRG1 binding, 635 nm fluorescence, higher = more signal.
The test system of experiment [7] is Neuregulin-1 EGF-like domain. Nature of the experiment: small molecules binding NRG1 EGF domain – biochemical, small-molecule microarray, 635 nm fluorescence, primary screen (AID 1081).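 Also: binding of the protein to compounds printed on small-molecule microarray slides.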 The settings on record: higher = more signal.
The nature of experiment [8]: FRG1 expression reporter modulators in myotubes – cell-based, C2C12 myotubes, firefly/Renilla luciferase, luminescence, FRG1 inhibition for FSHD, primary screen (AID 1084). The settings on record: FRG1 promoter luciferase, higher = more signal, called active from +8 up or from −8 down.
Experiment [9] in a line: small molecules captured by biotinylated probe aFST – biochemical, small-molecule microarray, fluorescence 635/667, stem cell growth factor project, primary screen (AID 1086).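 Also: score merges 667 nm fluorescence with signal-to-noise of each printed compound spot.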 The conditions noted are these: higher = more signal.
Experiment [10] in a line: binders of probe aHhip on microarray, primary screen, stem cell growth factor project, biochemical, small-molecule microarray, fluorescence 635/667 (AID 1087).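 Also: score merges spot fluorescence at 667nm with spot signal to noise ratio.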 The settings on record: higher = more signal.
In experiment [11] the test system is PRMT1 (protein arginine N-methyltransferase 1). Nature of the experiment: small molecules binding arginine methyltransferase PRMT1 – biochemical, small-molecule microarray, 635 nm fluorescence, primary screen (AID 1088).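 Also: binding of Prmt1 protein to compounds spotted on small-molecule microarray slides.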 The conditions noted are these: higher = more signal.
Experiment [12] in a line: growth effects on S. cerevisiae YJM789 – YJM789 clinical isolate, OD600, 24 h, basal, primary screen (AID 1089).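 Also: growth of clinical yeast isolate S. cerevisiae YJM 789 seeded 1000 cells per well; test concentration not given here.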 The conditions noted are these: higher = more signal, called active from +8 up or from −8 down.
Experiment [13] is described as follows: S. pombe growth modifiers, basal conditions – strain 972, OD600, 24 h, no modulator, primary screen (AID 1090).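 Also: basal condition with compound alone and no growth modifier present; test concentration not given here.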 The settings on record: S. pombe 972 growth, higher = more signal, called active from +8 up or from −8 down.
Experiment [14] is described as follows: budding yeast growth modifiers under rapamycin – strain BY4716, OD600, 96 h, primary screen (AID 1091). Also: test concentration not given here. The conditions noted are these: S. cerevisiae BY4716 + rapamycin, higher = more signal, called active from +8 up or from −8 down.
In experiment [15] the target is Torsin-1A-interacting protein 2 (Homo sapiens) (UniProt Q8NFQ8). Nature of the experiment: small molecules binding lysate-expressed LULL1 – cell lysate, human LULL1 lysate, 635/667 nm fluorescence, primary screen (AID 1092).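 Also: score merges per-feature 667 nm fluorescence with signal-to-noise.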 The conditions noted are these: small-molecule microarray, hLULL1 lysate binding, 635 nm fluorescence; higher = more signal.
Experiment [16] in a line: optical density change of DRC41 E. coli – strain DRC41, OD650, 24 h, E. coli filamentation project, primary screen (AID 1093).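 Also: MC1000 strain lacking acrAB efflux and sulA so SOS filamentation is blocked; test concentration not given here.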 The settings on record: E. coli DRC41 growth, higher = more signal, called active from +8 up or from −8 down.
The nature of experiment [17]: probe aLefty2 binding to arrayed compounds – biochemical, biotinylated probe, 635/667 nm fluorescence, primary screen (AID 1094).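 Also: score merges spot fluorescence near 667 nm with spot signal-to-noise ratio.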 The conditions noted are these: small-molecule microarray, higher = more signal.
In experiment [18] the test system is Noggin (protein binding on small-molecule microarray). Nature of the experiment: small molecules binding Noggin protein – biochemical, 635/667 nm fluorescence, primary screen (AID 1095).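 Also: score merges 667 nm feature fluorescence with signal to noise over triplicate slides.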 The conditions noted are these: 635 nm fluorescence, higher = more signal.
The target of experiment [19] is Neurogenic locus notch homolog protein 3 (Homo sapiens) (UniProt Q9UM47). Nature of the experiment: small molecules binding NOTCH3 protein – biochemical, 635/667 nm fluorescence, primary screen (AID 1096). The conditions noted are these: small-molecule microarray, 635 nm fluorescence, higher = more signal.
Experiment [20] in a line: probe aEGFR binding to arrayed compounds – biochemical, biotinylated probe, 635/667 nm fluorescence, primary screen (AID 1097).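 Also: probe is a biotinylated anti-EGFR antibody binding compounds printed on slides; score combines fluorescence near 667 nm and signal to noise of each spot.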 The settings on record: small-molecule microarray, higher = more signal.

These results are taken from PubChem BioAssay.

Activity calls are given as the source filed them.

Sequence of Torsin-1A-interacting protein 2 (Homo sapiens) (Q8NFQ8 whole entry, looked up): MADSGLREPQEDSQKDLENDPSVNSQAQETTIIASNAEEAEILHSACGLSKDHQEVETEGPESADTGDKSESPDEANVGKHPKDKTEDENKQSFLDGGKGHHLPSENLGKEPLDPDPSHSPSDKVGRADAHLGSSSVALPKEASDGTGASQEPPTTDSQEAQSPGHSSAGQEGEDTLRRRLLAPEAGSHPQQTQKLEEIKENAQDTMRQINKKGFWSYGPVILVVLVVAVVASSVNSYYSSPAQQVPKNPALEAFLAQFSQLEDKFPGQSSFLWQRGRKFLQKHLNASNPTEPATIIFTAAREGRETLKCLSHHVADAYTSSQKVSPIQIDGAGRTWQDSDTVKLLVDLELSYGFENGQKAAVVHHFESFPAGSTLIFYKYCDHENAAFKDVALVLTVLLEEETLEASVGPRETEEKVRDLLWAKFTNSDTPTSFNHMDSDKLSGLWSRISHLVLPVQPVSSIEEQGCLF
Sequence of Neurogenic locus notch homolog protein 2 (Homo sapiens) (Q04721 whole entry, looked up, canonical isoform): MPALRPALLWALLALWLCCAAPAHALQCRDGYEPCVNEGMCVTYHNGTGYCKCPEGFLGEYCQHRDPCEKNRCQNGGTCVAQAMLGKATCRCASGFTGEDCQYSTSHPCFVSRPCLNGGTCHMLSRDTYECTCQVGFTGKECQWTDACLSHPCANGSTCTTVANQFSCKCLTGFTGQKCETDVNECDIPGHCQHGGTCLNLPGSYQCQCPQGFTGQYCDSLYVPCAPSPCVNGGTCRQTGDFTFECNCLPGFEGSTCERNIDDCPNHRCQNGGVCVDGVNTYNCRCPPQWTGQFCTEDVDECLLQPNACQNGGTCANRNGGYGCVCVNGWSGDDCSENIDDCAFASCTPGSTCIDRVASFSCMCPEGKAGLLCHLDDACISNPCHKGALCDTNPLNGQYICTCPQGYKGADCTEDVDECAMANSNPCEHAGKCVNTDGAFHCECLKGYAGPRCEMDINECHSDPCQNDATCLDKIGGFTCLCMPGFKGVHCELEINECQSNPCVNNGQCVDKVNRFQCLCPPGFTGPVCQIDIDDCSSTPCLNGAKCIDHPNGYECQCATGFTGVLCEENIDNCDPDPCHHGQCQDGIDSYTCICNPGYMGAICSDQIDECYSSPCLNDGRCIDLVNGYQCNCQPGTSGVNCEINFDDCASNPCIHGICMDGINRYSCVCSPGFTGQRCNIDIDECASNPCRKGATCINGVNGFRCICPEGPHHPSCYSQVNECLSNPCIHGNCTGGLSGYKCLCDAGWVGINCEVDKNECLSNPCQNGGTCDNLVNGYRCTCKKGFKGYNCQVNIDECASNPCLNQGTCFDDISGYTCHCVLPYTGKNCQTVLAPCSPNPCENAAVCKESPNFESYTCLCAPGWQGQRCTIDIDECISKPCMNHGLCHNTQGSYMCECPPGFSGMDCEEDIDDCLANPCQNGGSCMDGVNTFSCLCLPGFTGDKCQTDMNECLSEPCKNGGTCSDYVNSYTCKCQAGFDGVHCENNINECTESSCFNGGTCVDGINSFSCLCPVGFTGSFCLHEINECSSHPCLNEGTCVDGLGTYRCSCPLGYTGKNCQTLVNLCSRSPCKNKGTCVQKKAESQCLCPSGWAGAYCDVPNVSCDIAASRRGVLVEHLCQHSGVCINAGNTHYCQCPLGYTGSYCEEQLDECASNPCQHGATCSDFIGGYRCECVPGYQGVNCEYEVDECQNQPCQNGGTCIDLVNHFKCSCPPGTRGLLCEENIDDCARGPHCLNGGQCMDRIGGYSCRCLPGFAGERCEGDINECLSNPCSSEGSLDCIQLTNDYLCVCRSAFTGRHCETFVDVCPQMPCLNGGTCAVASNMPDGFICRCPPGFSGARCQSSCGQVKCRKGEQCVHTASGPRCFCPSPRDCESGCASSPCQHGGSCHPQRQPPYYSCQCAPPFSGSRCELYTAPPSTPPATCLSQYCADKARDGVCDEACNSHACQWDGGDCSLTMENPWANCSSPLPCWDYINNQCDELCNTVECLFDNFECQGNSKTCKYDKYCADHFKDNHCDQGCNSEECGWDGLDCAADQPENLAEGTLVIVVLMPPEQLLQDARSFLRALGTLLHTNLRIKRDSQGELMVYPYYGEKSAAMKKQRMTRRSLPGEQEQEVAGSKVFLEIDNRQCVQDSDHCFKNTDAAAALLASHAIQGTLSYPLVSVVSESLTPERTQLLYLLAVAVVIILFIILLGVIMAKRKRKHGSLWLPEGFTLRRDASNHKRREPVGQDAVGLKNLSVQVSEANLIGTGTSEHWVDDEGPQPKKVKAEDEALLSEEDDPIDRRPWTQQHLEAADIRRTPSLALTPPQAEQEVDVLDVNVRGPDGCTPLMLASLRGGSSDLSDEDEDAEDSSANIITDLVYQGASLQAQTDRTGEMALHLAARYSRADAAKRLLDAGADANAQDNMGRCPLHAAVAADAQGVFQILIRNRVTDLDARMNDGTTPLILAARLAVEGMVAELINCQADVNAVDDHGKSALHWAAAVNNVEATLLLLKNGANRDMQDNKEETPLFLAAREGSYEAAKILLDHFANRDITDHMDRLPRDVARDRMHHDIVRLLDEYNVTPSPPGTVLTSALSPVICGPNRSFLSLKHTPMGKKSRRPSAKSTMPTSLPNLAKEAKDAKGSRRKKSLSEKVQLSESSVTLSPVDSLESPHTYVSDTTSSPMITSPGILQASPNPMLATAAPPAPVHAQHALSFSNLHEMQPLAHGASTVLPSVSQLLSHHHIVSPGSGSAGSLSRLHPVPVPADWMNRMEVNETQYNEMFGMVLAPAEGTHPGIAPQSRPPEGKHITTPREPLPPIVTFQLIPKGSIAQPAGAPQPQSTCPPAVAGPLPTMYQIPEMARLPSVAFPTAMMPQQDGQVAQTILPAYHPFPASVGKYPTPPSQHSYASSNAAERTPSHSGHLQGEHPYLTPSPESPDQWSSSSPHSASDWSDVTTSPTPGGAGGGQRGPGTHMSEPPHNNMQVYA
Sequence of Pro-neuregulin-1, membrane-bound isoform (Homo sapiens) (Q02297 whole entry, looked up, the tested form may be a part, canonical isoform): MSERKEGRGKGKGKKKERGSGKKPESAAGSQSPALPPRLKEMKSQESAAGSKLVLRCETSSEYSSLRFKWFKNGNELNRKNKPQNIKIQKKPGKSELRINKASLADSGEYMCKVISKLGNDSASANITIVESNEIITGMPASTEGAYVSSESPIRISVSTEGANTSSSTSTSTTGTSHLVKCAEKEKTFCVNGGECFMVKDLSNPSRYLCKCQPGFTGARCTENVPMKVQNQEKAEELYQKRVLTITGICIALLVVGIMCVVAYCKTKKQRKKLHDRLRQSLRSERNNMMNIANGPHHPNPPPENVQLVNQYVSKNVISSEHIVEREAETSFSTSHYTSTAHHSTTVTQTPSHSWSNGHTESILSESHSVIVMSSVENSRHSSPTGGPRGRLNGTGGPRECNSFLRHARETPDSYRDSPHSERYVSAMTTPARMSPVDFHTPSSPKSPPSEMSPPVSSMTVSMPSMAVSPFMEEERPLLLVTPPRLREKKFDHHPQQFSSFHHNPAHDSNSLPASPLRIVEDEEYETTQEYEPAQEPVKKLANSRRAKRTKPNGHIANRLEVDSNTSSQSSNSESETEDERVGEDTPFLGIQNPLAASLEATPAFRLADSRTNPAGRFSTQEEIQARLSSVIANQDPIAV

As for `COc1c(C)cc(-c2cc3c(c(-c4ccc(Oc5ccccc5)cc4)n2)[Si](C(C)C)(C(C)C)OC3)cc1C`, the composite z-score was -0.128 in experiment [1]; -0.0685 in experiment [2]; -0.147 in experiment [3]; -0.114 in [4]; 0.104 in [5]; -0.0614 in [6]. Further, the composite z-score in [7] is -1.06; in experiment [9] it was 0.0723; in [10], -0.353; in [11], -0.871; in experiment [15] it was 0.0255; in experiment [17], -0.0528. Also, the composite z-score was 0.104 in [18], -0.386 in experiment [19] and -0.0947 in experiment [20]. The z-score in experiment [8] is 0.643 (inactive); in [12] it was 1.09 (inactive); in experiment [13], 0.818 (inactive); in experiment [14], 2.03 (inactive); in experiment [16], -1.38 (inactive).

For the molecule `COCC(=C=CC[C@H](O)c1ccc(OCCO)cc1)C[C@H](O)c1cc(Cl)cc(Cl)c1O`, the composite z-score in experiment [1] was -0.327; in experiment [2], 0.95; in experiment [3] it was -0.0125; in experiment [4] it was 0.754; in experiment [5], 0.623; in experiment [6], 0.458. Further, the composite z-score in experiment [7] was 1.16; in experiment [9], 0.582; in [10] it was 0.0505; in [11], 1.55; in experiment [15] it was -1.22; in [17] it was -0.166. The figures for the composite z-score in experiment [18], in experiment [19] and in [20] were 1.86, 1.12 and -0.0334, respectively. Moreover, the z-score in experiment [8] was -3.67 (inactive); in experiment [12], -24.9 (active); in experiment [13] it was -20.5 (active); in experiment [14] it was -3.87 (inactive); in [16], 0.813 (inactive).

Consider `C[C@]1(C(=O)NCc2ccccc2)c2ccccc2C(=O)N(Cc2ccc(OC(F)(F)F)cc2)[C@H]1c1ccc(CO)cc1`, for which the composite z-score in experiment [1] was 0.161; in experiment [2] it was 1.14; in experiment [3], -0.0507; in experiment [4], -0.0562; in experiment [5] it was -0.323; in experiment [6] it was 0.349. The composite z-score in experiment [7] was 0.711; in experiment [9] it was -0.409; in experiment [10] it was -0.431; in [11], -0.0073; in experiment [15] it was 2.06; in [17], -0.0719. The values for the composite z-score in [18], in [19] and in experiment [20] were 0.0824, -0.184 and -0.0689, respectively. Further, the z-score was -4.27 (inactive) in [8]; -0.913 (inactive) in [12]; -0.935 (inactive) in experiment [13]; -0.67 (inactive) in experiment [14]; 1.36 (inactive) in experiment [16].

In the case of `COc1ccc(CCNC(=O)[C@@H]2c3ccccc3C(=O)N(Cc3ccc(OC(F)(F)F)cc3)[C@H]2c2ccc(CO)cc2)cc1`, the composite z-score in experiment [1] was 0.111; in [2], 0.321; in experiment [3], -0.0937; in experiment [4], 0.252; in [5], 0.0125; in experiment [6], 0.75. For the same molecule, the composite z-score is 0.882 in experiment [7]; 0.322 in experiment [9]; -0.0672 in [10]; 1.55 in [11]; 2.48 in experiment [15]; -0.169 in experiment [17]. Moreover, the composite z-score in [18] is 0.54; in experiment [19], 0.342; in experiment [20], -0.0967. Further, the z-score in experiment [8] was -2.61 (inactive); in experiment [12] it was -0.392 (inactive); in [13], -0.51 (inactive); in experiment [14], -0.0066 (inactive); in experiment [16], -0.652 (inactive).

For the molecule `COCCOC(=O)N1C(=O)[C@@]2(c3cc(C#CCC(C(=O)OC)C(=O)OC)ccc31)[C@H](c1ccccc1OCCO)N1[C@H](c3ccccc3)[C@H](c3ccccc3)OC(=O)[C@H]1[C@@H]2C(N)=O`, the composite z-score is -0.0037 in experiment [1]; 0.532 in experiment [2]; 0.0495 in experiment [3]; 1.17 in experiment [4]; 0.923 in [5]; 1.42 in [6]. Moreover, the composite z-score was determined as 1.21 in [7]; 0.0716 in experiment [9]; 0.107 in [10]; 1.17 in [11]; 2.74 in experiment [15]; 0.0074 in experiment [17]. Further, the figures for the composite z-score in experiment [18], in experiment [19] and in experiment [20] were 0.726, 1.1 and -0.0346, respectively. Further, the z-score in [8] is -0.885 (inactive); in experiment [12] it was 1.47 (inactive); in experiment [13], 0.951 (inactive); in experiment [14] it was 4.79 (inactive); in experiment [16] it was 1.12 (inactive).

For the molecule `COc1ccc(C(O)C2C=CC3C(=O)NC(=O)C3N2Nc2ccccn2)cc1OCc1ccccc1` (stereo not given), the composite z-score is -0.202 in experiment [1]; -0.0593 in experiment [2]; -0.0226 in experiment [3]; 0.177 in experiment [4]; 1.27 in [5]; 1.71 in experiment [6]. Further, the composite z-score is 0.666 in experiment [7]; 0.216 in experiment [9]; 3.69 in experiment [10]; 0.301 in experiment [11]; 3.51 in [15]; -0.0865 in experiment [17]. Also, the composite z-score in experiment [18] is 0.15; in experiment [19], -0.192; in experiment [20] it was 0.0357. Also, the z-score in experiment [8] is 0.387 (inactive); in experiment [12] it was 0.167 (inactive); in [13], 1.03 (inactive); in experiment [14], -0.269 (inactive); in [16] it was -0.181 (inactive).

With `C=CCOC(=O)[C@@H]1[C@H]2C(=O)O[C@H](c3ccccc3)[C@H](c3ccccc3)N2[C@H](c2ccc(OCCOC(=O)[C@@H]3C[C@@H]4C(=O)NCC(=O)N4[C@@H]3c3cccc(OCCO)c3)cc2)[C@@]12C(=O)Nc1ccc(I)cc12`, the composite z-score in experiment [1] is -0.112; in [2], 0.948; in [3], -0.119; in [4], 0.818; in experiment [5] it was 1.18; in experiment [6], 1.29. Further, the composite z-score in experiment [7] was 1.35; in [9] it was 0.272; in experiment [10] it was -0.0391; in experiment [11] it was 1.53; in [15], 2.53; in experiment [17], -0.0654. For the same molecule, the figures for the composite z-score in [18], in [19] and in experiment [20] were 1.14, 1.1 and 0.0618, respectively. Moreover, the z-score was 0.536 (inactive) in experiment [8]; 0.895 (inactive) in [12]; 1.01 (inactive) in experiment [13]; 2.19 (inactive) in experiment [14]; -0.637 (inactive) in [16].

For `O=C1N(CCS(=O)(=O)c2ccccc2)Cc2ccccc2[C@H]2OC(c3ccc(OCCCO)cc3)=N[C@@]12CCS(=O)(=O)c1ccccc1`, the composite z-score in experiment [1] was determined as 1.11; in experiment [2], 0.994; in [3], 0.145; in [4], 0.784; in [5], 1.37; in experiment [6], 1.62. Besides, the composite z-score is 1.36 in experiment [7]; 0.593 in [9]; -0.189 in [10]; 1.57 in experiment [11]; 3.01 in experiment [15]; 0.417 in experiment [17]. In addition, the figures for the composite z-score in experiment [18], in experiment [19] and in experiment [20] were 0.894, 1.06 and 0.162, respectively. For the same molecule, the z-score in [8] was -2.53 (inactive); in experiment [12], 1.91 (inactive); in experiment [13], 1.62 (inactive); in experiment [14], 8.55 (active); in experiment [16], -0.409 (inactive).

As to `CC(C)C(=C=CC[C@H](O)c1cccc(OCCO)c1)C[C@H](O)COCc1ccccc1`, the composite z-score in experiment [1] is -0.222; in experiment [2], 0.0852; in experiment [3] it was -0.095; in [4], 0.659; in experiment [5], -0.139; in experiment [6] it was 1.67. The composite z-score in [7] was 1.13; in [9] it was -0.22; in experiment [10], -0.0994; in experiment [11] it was 0.975; in experiment [15], 1.92; in [17], -0.0616. Also, the composite z-score in experiment [18] is 0.551; in experiment [19] it was -0.243; in experiment [20] it was -0.081. Moreover, the z-score in experiment [8] was 0.724 (inactive); in experiment [12] it was -0.0398 (inactive); in [13], 0.299 (inactive); in experiment [14], -0.623 (inactive); in [16], 0.299 (inactive).
